Test results: PubChem BioAssay (NCATS)
Records with an inconclusive call do not appear. Activity calls are given as the source filed them. The call rests on the fitted dose curve; in most records, active means well fitted cell-killing curve with a large enough effect; inconclusive means small, poorly fitted or top-dose-only effect, or effect the other way; inactive means flat fitted curve, though single readings scatter.

Experiments:
Experiment in all cases: Primary qHTS to identify gynecologic anti-cancer compounds using libraries of approved drugs and bioactive compounds (AID 1345084); further: nearly all actives have a fitted effect of over 55% in size
Conditions in all cases: Gynecologic cancer cell panel viability, ATPlite luminescence, 48 h; series mostly up to 57.5 µM
OV90 = tested on: OV90
Outline: (§1)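 Cell viability after 48 h drug treatment, ATPlite luminescence readout; five doses.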

PA-1 = tested on: PA-1
Outline: as §1

SKOV3 = tested on: SKOV3
Outline: as §1

Tov-21-G = tested on: Tov-21-G
Outline: as §1

Tov112D = tested on: Tov112D
Outline: as §1
On the % scale 0 is the no-effect control and ±100 the full control effect.

CC(C)NC[C@H](O)COc1ccc(CCOCC2CC2)cc1
inactive: Potency (OV90) | Potency (PA-1) | Potency (SKOV3) | Potency (Tov-21-G) | Potency (Tov112D)

CNC(=O)[C@H]1O[C@@H](n2cnc3c(NCc4ccc(N)c(I)c4)ncnc32)[C@H](O)[C@@H]1O
inactive: activity change, negative = cytotoxicity (OV90) -0.89% [at 11.6 µM] | activity change, negative = cytotoxicity (PA-1) 0.696% [at 11.6 µM] | activity change, negative = cytotoxicity (SKOV3) -8.5% [at 11.6 µM] | activity change, negative = cytotoxicity (Tov-21-G) 15.7% [at 11.6 µM] | activity change, negative = cytotoxicity (Tov112D) 25.2% [at 11.6 µM]

CC(C)C1=CC2=CCC3[C@](C)(CCC[C@@]3(C)C(=O)O)C2CC1O (stereo not given in full)
inactive: Potency (OV90) | Potency (PA-1) | Potency (SKOV3) | Potency (Tov-21-G) | Potency (Tov112D)

CO[C@H]1C=C2C(CC[C@H](O[C@@H]3O[C@H](CO)[C@@H](O)[C@@H](O)[C@H]3O)C2(C)C)[C@]2(C)CC[C@]3(C)C([C@H](C)C(O)C(C=C(C)C)O[C@@H]4O[C@H](CO)[C@@H](O)[C@@H](O)[C@H]4O)CC[C@@]3(C)C12 (stereo not given in full)
inactive: activity change, negative = cytotoxicity (OV90) 5.72% [at 11.6 µM] | activity change, negative = cytotoxicity (PA-1) -0.818% [at 11.6 µM] | activity change, negative = cytotoxicity (SKOV3) -12.6% [at 11.6 µM] | activity change, negative = cytotoxicity (Tov-21-G) 4% [at 11.6 µM] | activity change, negative = cytotoxicity (Tov112D) 2.11% [at 11.6 µM]

Cc1nnc(C(C)C)n1C1CC2CCC(C1)N2CCC(NC(=O)C1CCC(F)(F)CC1)c1ccccc1 (stereo not given)
inactive: Potency (OV90) | Potency (PA-1) | Potency (SKOV3) | Potency (Tov-21-G) | Potency (Tov112D)

CC(=O)O[C@H]1CC[C@@]2(CI)C(=CC[C@@H]3[C@@H]2CC[C@]2(C)[C@@H]([C@H](C)CCCC(C)C)CC[C@@H]32)C1
inactive: activity change, negative = cytotoxicity (OV90) -2.38% [at 11.6 µM] | activity change, negative = cytotoxicity (PA-1) 22.4% [at 11.6 µM] | activity change, negative = cytotoxicity (SKOV3) 5.27% [at 11.6 µM] | activity change, negative = cytotoxicity (Tov-21-G) 10.3% [at 11.6 µM] | activity change, negative = cytotoxicity (Tov112D) 11.8% [at 11.6 µM]

C=C1CC2[C@]3(C)C(=C(O)C(=O)[C@@]2(C)[C@]2(C(=O)OC)C(=O)C(C)OC(=O)[C@@]12C)C(C)(C)C(=O)CC3O (stereo not given in full)
inactive: Potency (OV90) | Potency (PA-1) | Potency (SKOV3) | Potency (Tov-21-G) | Potency (Tov112D)

COc1cc([C@H]2OC[C@]3(OC(C)=O)[C@@H](c4ccc(O[C@@H]5O[C@H](CO)[C@@H](O)[C@H](O)[C@H]5O)c(OC)c4)OC[C@H]23)ccc1O
inactive: Potency (OV90) | Potency (PA-1) | Potency (SKOV3) | Potency (Tov-21-G) | Potency (Tov112D)

CN1C(=O)N[C@@H](Cc2c[nH]c3c(Cl)cccc23)C1=O
inactive: Potency (OV90) | Potency (PA-1) | Potency (SKOV3) | Potency (Tov-21-G) | Potency (Tov112D)

C/C(=C/CCC(CO)C1CCC2(C)C3CCC4C(C)(C)C(OC5OC(CO)C(O)C(O)C5O)CC(O)C45CC35CCC12C)COC1OC(CO)C(O)C(O)C1O (stereo not given)
inactive: Potency (OV90) | Potency (PA-1) | Potency (SKOV3) | Potency (Tov-21-G) | Potency (Tov112D)

O=C1NCc2nc3ccccc3c(=O)n2C1Cc1c[nH]c2ccccc12 (stereo not given)
inactive: Potency (OV90) | Potency (PA-1) | Potency (SKOV3) | Potency (Tov-21-G) | Potency (Tov112D)

OC[C@H]1O[C@@H](OC(CCCCc2ccc(O)cc2)CCc2ccc(O)cc2)[C@H](O[C@@H]2OC[C@](O)(CO)[C@H]2O)[C@@H](O)[C@@H]1O (stereo not given in full)
inactive: Potency (OV90) | Potency (PA-1) | Potency (SKOV3) | Potency (Tov-21-G) | Potency (Tov112D)

CC(=O)OC[C@]12[C@H](OC(C)=O)C(=O)[C@@H]3[C@@H](OC(C)=O)[C@@]14O[C@@]3(C)COC(=O)c1cccnc1[C@@H](C)[C@H](C)C(=O)O[C@@H]([C@H](OC(C)=O)[C@@H]2OC(C)=O)[C@]4(C)O
inactive: Potency (OV90) | Potency (PA-1) | Potency (SKOV3) | Potency (Tov-21-G) | Potency (Tov112D)

CC12CCC3c4ccc(O)cc4CCC3C1CCC2OC1OC(C(=O)O)C(O)C(O)C1O (stereo not given)
inactive: Potency (OV90) | Potency (PA-1) | Potency (SKOV3) | Potency (Tov-21-G) | Potency (Tov112D)

CC(=C/C(=O)O)/C=C/[C@]1(O)[C@@]2(C)CO[C@]1(C)C[C@H](O[C@@H]1O[C@H](CO)[C@@H](O)[C@H](O)[C@H]1O)C2
inactive: Potency (OV90) | Potency (PA-1) | Potency (SKOV3) | Potency (Tov-21-G) | Potency (Tov112D)

CCC(C)/C=C(C)/C=C/C1=CC2=C(Cl)C(=O)C(C)(OC(C)=O)C(=O)C2=CN1CCCC(=O)O (stereo not given)
inactive: Potency (OV90) | Potency (PA-1) | Potency (SKOV3) | Potency (Tov-21-G) | Potency (Tov112D)

CC(=O)OC1C(O)C(C)=C(CCC(C)CC(=O)O)C2(C)CCCC(C)(C)C12 (stereo not given)
inactive: Potency (OV90) | Potency (PA-1) | Potency (SKOV3) | Potency (Tov-21-G) | Potency (Tov112D)

COc1cc2c(cc1O)C1(OC)Cc3ccc4c(c3C1N(C)CC2)OCO4 (stereo not given)
inactive: Potency (OV90) | Potency (PA-1) | Potency (SKOV3) | Potency (Tov-21-G) | Potency (Tov112D)

C=C1CC[C@@H]2[C@](C)(CO[C@@H]3O[C@H](CO)[C@@H](O)[C@H](O)[C@H]3O)CCC[C@@]2(C)[C@@H]1CCC1=CCOC1=O
inactive: Potency (OV90) | Potency (PA-1) | Potency (SKOV3) | Potency (Tov-21-G) | Potency (Tov112D)
